SMILES strings stand for the structures. The whole screen tested about 340,000 compounds, of which about 420 (0.12%) were called active. Not shown: some 10% with an inconclusive outcome. The call rests on the fitted dose curve; in most records, active means well fitted activation curve with a large enough effect; inconclusive means small, poorly fitted or top-dose-only effect, or another doubt; inactive means no such curve, though single readings can be large or run the other way; cell line not stated here. What follows is part of a selection rich in actives, with near analogues and random picks from the rest. Entries that show only a call come without a potency.
Potency means the concentration at half of the fitted maximal effect.

This experiment can be described thus: qHTS for Agonist of gsp, the Etiologic Mutation Responsible for Fibrous Dysplasia/McCune-Albright Syndrome: qHTS. Further: nearly all actives have a fitted effect of over 60% in size.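 On activation (cAMP increase): phosphodiesterase inhibitor Ro 20-1724 added with compounds to block cAMP breakdown.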 Conditions: gsp mutant cells, cAMP HTRF, 30 min; series mostly up to 76.9 µM. A digest of the protocol:
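Cells stably selected in G418 were plated at 2000/well, grown 16-24 hr, then given compounds in DMSO with the PDE inhibitor […] (300 uM solution added) for 30 min at 37C; cAMP was read by HTRF.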
As to `Cc1ccc2cccc([N+](=O)[O-])c2n1`, the Potency entry was “inactive”. Still for that read-out and setting: the entry for `COc1ccc(C(C)(C)C)cc1NC(=O)CN(C)C1=NS(=O)(=O)c2ccccc21` is “inactive”; for `NC(=O)Cc1ccc2sc(-c3ccccc3)nc2c1` it is “inactive”; for `CC(C)c1cc(C(=O)NC2CCCCCC2)c2ccccc2n1` it is “inactive”.

With `CCOc1ccc(-c2nnc3ccc(SC)nn23)cc1`, the Potency result is “inactive”.

With `Cc1ccc([C@H]2N[C@]3(CCCN(CC4CCCCC4)C3=O)[C@H]3C(=O)N(Cc4ccccc4)C(=O)[C@@H]23)cc1`, the Potency result is “inactive”. Still for that read-out and setting: the entry for `Cc1ccc(C=O)c([B-](F)(F)F)c1` is “inactive”. As to `COc1cccc(-n2cc(C(=O)O)c3ccccc3c2=O)c1`, the Potency result was “inactive”. Still for that read-out and setting: for `O=C1CCC(C(=O)OCC(=O)Nc2ccc(OC(F)F)cc2)=NN1` the value was “inactive”; for `CC(=NNC(N)=O)C1CC2CCC1CC2` (stereo unspecified), “inactive”; for `O=C1CCC(=O)N1CCC(=O)N(C(=O)NC1CCCCC1)C1CCCCC1`, “inactive”.

As for `COC(=O)C(Cc1c[nH]c2ccccc12)NC(=O)CCNC(=O)c1ccco1` (stereo unspecified), the Potency entry is “inactive”. Still for that read-out and setting: for `COc1ccc(S(=O)(=O)N(C)C)cc1NC(=O)COC(=O)c1n[nH]c2ccccc12` the value was “inactive”; for `Cc1ccc(S(=O)(=O)N2C[C@]3(O)C[C@@H]4C(=O)N(c5ccccc5)C(=O)[C@@H]4C[C@]3(OC(=O)NC3CC3)C2)cc1`, “inactive”. Still for that read-out and setting: for `CCOC(=O)c1cc(-c2sc(NC(=O)c3ccccc3)nc2C)n(Cc2ccccc2)n1` the value was “inactive”; for `O=C(NC(=S)Nc1ccccc1C(=O)O)c1ccc(-c2ccc(Br)cc2)o1`, 14.1 µM (active). The same measure, in the same setting: for `COc1ccc([C@H]2N[C@]3(CCCN(CC4CCCCC4)C3=O)[C@H]3C(=O)N(C)C(=O)[C@@H]23)cc1` the value was “inactive”.

Take `CC1CN(C(=O)c2cccc(NS(=O)(=O)c3ccc(Br)cc3)c2)CC(C)O1` (stereo unspecified): the Potency result is “inactive”. For `CCCCCCN1C[C@@H](O)[C@H](n2cc(COC(=O)c3ccccc3)nn2)C[C@@H]1c1ccc(Cl)cc1`, the Potency entry was “inactive”.

Turning to `Cc1ccc(S(=O)(=O)/N=C2\C=C(NS(=O)(=O)c3ccc(C)cc3)C(=O)c3ccccc32)cc1`, the Potency result is “inactive”.

For the compound `CC(C)CCOc1ccc(C(=O)Nc2cc(S(=O)(=O)N3CCOCC3)ccc2N2CCOCC2)cc1`, the Potency result is “inactive”. On to `C=CCn1c(SCC(=O)CC(=O)OCC)nc2cc(C(=O)N3CCC(C(N)=O)CC3)ccc2c1=O`, for which the activation (cAMP increase) was 4.18% [at 15.4 µM] (inactive). Consider `CC1(C)OC(=O)C2=C(CC(c3ccccc3)OC2CCc2ccccc2)O1` (stereo unspecified), for which the Potency entry was “inactive”. On to `CCOC(=O)CNC(=O)CSc1ccc2nnc(-c3cccnc3)n2n1`, for which the activation (cAMP increase) is 37.7% [at 15.4 µM] (inactive). Turning to `COc1ccc(-c2cnc3c(c2)C(=O)N([C@H](C)CO)C[C@@H](C)[C@H](CN(C)Cc2ccccc2)O3)cc1`, the Potency result was “inactive”. As to `COc1cccc(/C=C2\SC(=S)N(CCCC(=O)N3CCOCC3)C2=O)c1`, the Potency result is “inactive”. The same measure, in the same setting: for `CC(=O)Nn1cc2c(=O)n(C)c(=O)n(C)c2c1` the value was 7.94 µM (active).

As for `CNC(=O)C1CN(C(=O)c2cccc(S(=O)(=O)N3CCc4ccccc43)c2)c2ccccc2O1` (stereo unspecified), the Potency result is “inactive”. The same measure, in the same setting: for `O=C(Cc1ccc([N+](=O)[O-])cc1)NCCS(=O)(=O)N1CCN(c2ccccc2)CC1` the value was “inactive”.

In the case of `COc1cc2c(cc1OC)C1C(=O)c3cc(OS(C)(=O)=O)c(OC)cc3C1N(C)C2=O` (stereo unspecified), the Potency entry was “inactive”. Same read-out and setting: for `CC(Sc1ccccc1F)C(=O)Nc1cccc(S(=O)(=O)N2CCOCC2)c1` (stereo unspecified) the value was “inactive”. Same read-out and setting: for `COc1cccc(NC(=O)CN(C)C(=O)c2cc(Cl)nc3ccccc23)c1` the value was “inactive”; for `Cc1cccn2c(=O)c3cc(C#N)c(=O)n(CCCN4CCOCC4)c3nc12`, 20 µM (active). For `CC(C)N=C1CCCC1C(=S)SSC(=S)C1CCCC1=NC(C)C` (stereo unspecified), the Potency entry is “inactive”.

Take `COc1cc(C)c(CN2CCN(C(=O)CCC(=O)c3ccc(C)s3)CC2)cc1OC`: the Potency entry was “inactive”. Still for that read-out and setting: for `Cc1cccn2c(=O)c3cc(C#N)c(=NC(=O)c4cccnc4)n(CC4CCCO4)c3nc12` (stereo unspecified) the value was “inactive”. On to `CCN(CC)C(=O)C1=C(C)N(Cc2ccc(C(C)(C)C)cc2)C(=O)C(CC(=O)NCc2cccc3ccccc23)C1` (stereo unspecified), for which the Potency result was “inactive”.

Take `COc1ccccc1C(=O)NC(=S)Nc1ccc(N2CCOCC2)cc1`: the Potency result was “inactive”. As for `CC(=O)Nc1ccc2c3c(ccc([N+](=O)[O-])c13)CC2`, the Potency result is “inactive”. In the case of `c1ccc2c(c1)nnn2-c1ccncc1`, the Potency result is “inactive”. `O=C(C[C@H]1C[C@H]2c3cc(NS(=O)(=O)c4ccc(F)cc4)ccc3O[C@H]2[C@H](CO)O1)NCc1cc(F)ccc1F`: the Potency entry is “inactive”. For `CCN(CC)C(=O)C1=C(C)N(Cc2ccc(OC)cc2)C(=O)C(CC(=O)NCc2ccco2)C1` (stereo unspecified), the Potency result was “inactive”. For the compound `Cc1ccc(C(=O)NC(C)C(c2cccs2)N2CCOCC2)cc1C` (stereo unspecified), the Potency result is “inactive”.

Consider `O=C(O)c1ccccc1NC(=O)c1ccccc1-c1ccccc1C(=O)O`, for which the Potency result was “inactive”. Still for that read-out and setting: the entry for `O=Cc1cn(CCOc2ccc(F)cc2)c2ccccc12` is “inactive”.

`COc1ccc([C@H]2N[C@]3(CCCN(Cc4ccco4)C3=O)[C@H]3C(=O)N(C)C(=O)[C@@H]23)cc1`: the Potency entry is “inactive”. Still for that read-out and setting: for `CN(C(=O)COc1nnc(-c2cccs2)c(-c2cccs2)n1)c1ccccc1` the value was “inactive”.

For the compound `CCOC(=O)C1CCN(C(=O)c2ccc3c(=O)n4nc(Nc5ccccc5CC)sc4nc3c2)CC1`, the Potency result was “inactive”. The same measure, in the same setting: the entry for `CCCCCC(=O)N1C[C@H](O)[C@@H](n2cc(COC(=O)c3ccccc3)nn2)C[C@@H]1c1ccc(C)cc1` is “inactive”; for `COc1cccc(N2C(=O)CN(Cc3ccccc3)C2=S)c1` it is “inactive”. Same read-out and setting: for `CCN(CC)C(=O)C(C)N1c2cccc3cccc(c23)S1(=O)=O` (stereo unspecified) the value was “inactive”; for `CCc1ccccc1OCC(=O)Nc1nnc(C2CC2)s1`, “inactive”; for `O=C1C(=O)N(CCN2CCOCC2)C(c2cccc(Cl)c2)/C1=C(/O)c1ccc2c(c1)OCO2` (stereo unspecified), 12.6 µM (active). Same read-out and setting: the entry for `CN(C)C(CNC(=O)c1cccc(S(=O)(=O)N2CCc3ccccc3C2)c1)c1ccccc1` (stereo unspecified) is “inactive”; for `Cc1nnc(SC(C)C(=O)c2c[nH]c3ccccc23)n1C1CC1` (stereo unspecified) it is “inactive”; for `Cc1ccc(C(=O)OCC(=O)NC2CCCCCCC2)cc1C` it is “inactive”.

For `O=C(NN=Cc1ccc2c(c1)CCC2)c1ccccc1O`, the Potency result was “inactive”. As for `CC1(c2cccc(Br)c2)NC(=O)N(CC(=O)NCCC2=CCCCC2)C1=O` (stereo unspecified), the Potency result is “inactive”. On the same count and under the same terms, for `Cn1c(=O)c2c(SCC(=O)NCC3CCCO3)nc(CC(C)(C)C)nc2n(C)c1=O` (stereo unspecified) the value was 14.1 µM (active); for `CCOC(=O)c1c(C)[nH]c(C)c1C(=O)COC(=O)/C=C/c1cccc([N+](=O)[O-])c1`, “inactive”; for `CSc1ncccc1C(=O)N1CCCC(Nc2ccc(F)c(F)c2)C1` (stereo unspecified), “inactive”. Consider `COc1ccc(OC)c(NC(=O)C2CCCN2S(=O)(=O)c2ccc3c(c2)CC(C)N3C(C)=O)c1` (stereo unspecified), for which the Potency result is “inactive”. Still for that read-out and setting: the entry for `O=C1C(=O)N(CCCN2CCOCC2)C(c2ccc([N+](=O)[O-])cc2)/C1=C(\O)c1ccc2c(c1)OCCO2` (stereo unspecified) is “inactive”; for `COc1ccc(-c2ccc(CN3C(CC(C)C)C(=O)N(Cc4cn(CC5CCCCC5)nn4)CCS3(=O)=O)cc2)cn1` (stereo unspecified) it is “inactive”; for `COCCCn1c(C(=O)NC2CCCCC2)cc2c(=O)n3cccc(C)c3nc21` it is “inactive”. The same measure, in the same setting: for `COc1ccc(C2/C(=C(/O)c3ccc(OC(C)C)cc3)C(=O)C(=O)N2CCCN2CCOCC2)cc1` (stereo unspecified) the value was “inactive”.
